The results in this text go back to PubChem BioAssay AID449728 (The Scripps Research Institute Molecular Screening Center, 2010).

Values joined by “and” are separate entries in the source; they are usually repeats but may differ in a detail not shown here. Equal values may be shown once. The campaign covered roughly 330,000 compounds. About 900 (0.27%) were called active.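 How the source made its calls: active means inhibition above the campaign's mean inhibition across all tested compounds plus 3 SD (cut at about 9.9% in these data); inactive means the rest.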 The list comes from a sample in which actives are over-represented; it also holds similar structures and randomly drawn compounds. A structure can be active in one record and inactive in another.

This experiment is described as follows: E. coli V3065 growth inhibition, primary screen, counter-screen for AddAB inhibitor project, absorbance, OD600 (AID 449728).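 Further: uninfected addAB+ strain grown without phage in ampicillin broth; 0% = DMSO wells and 100% = ciprofloxacin 0.95 µg/ml wells.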 To be noted: 18 h, at 11.9 µM, stronger effect = higher value. (In general: A counterscreen serves to expose hits that act by an unwanted route or on another target.)
Usually inhibition stands for the relative decrease from the control value, in per cent. Turning to `Cc1ccc(-n2c(C)nnc2SCC(=O)NC2CC2)cc1`, the inhibition was 0.84% (inactive).

Take `CCCCNC(=O)Nc1c(C)cc(SC#N)cc1C`: the inhibition was 2.5% (inactive).

On to `O=C(OCC1O[C@@H](OC(=O)c2cc(O)c(O)c(O)c2)[C@@H](OC(=O)c2cc(O)c(O)c(O)c2)[C@@H](OC(=O)c2cc(O)c(O)c(O)c2)[C@@H]1OC(=O)c1cc(O)c(O)c(O)c1)c1cc(O)c(O)c(O)c1` (stereo partly specified), for which the inhibition is 23.6% (active).

For the molecule `COc1ccc(CC(=O)Nc2c(C(N)=O)oc3ccccc23)cc1`, the inhibition was -1.77% (inactive).

Turning to `Cc1ccc(/C=C/C(=O)Nc2ccc([N+](=O)[O-])c(NC(=O)/C=C/c3ccc(C)o3)c2)o1`, the inhibition is -5.13% (inactive).

As for `O=C(O)CSc1nccc2ccccc12`, the inhibition was -0.18% (inactive).

Consider `O=C(COC(=O)c1c(Cl)cccc1Cl)Nc1cccc(S(=O)(=O)NC2=NCCCCC2)c1`, for which the inhibition is -2.98% (inactive).

For the molecule `O=c1c(-c2ccc(Cl)cc2)[n+]([O-])c2ccccc2n1OCc1nc2ccccc2[nH]1`, the inhibition is 0.49% (inactive).

As for `CCCc1nc(N)nc2c1C(=O)CC(C)(C)C2`, the inhibition was 0% (inactive).

For the molecule `Cc1ccc(SCc2c(C(=O)N/N=C/c3cccnc3)nnn2-c2nonc2N)cc1`, the inhibition is 1.61% (inactive).

`COc1ccc(C(=O)c2oc3ccc(Br)cc3c2NC(C)=O)cc1`: the inhibition is 98.8% (active).

With `O=C(Nc1cccnc1Cl)c1cc(-c2ccccc2O)on1`, the inhibition was -1.11% (inactive).

Consider `COC(=O)c1cc(N2CCNCC2)nc2ccccc12`, for which the inhibition is 0.59% (inactive).

As for `Cc1cc(C(=O)N/N=C/c2ccccn2)c2ccccc2n1`, the inhibition was -0.17% (inactive).

As to `CSCCC(NS(=O)(=O)/C=C/c1ccccc1)C(=O)N1CCC(C)CC1` (stereo unspecified), the inhibition was -0.42% (inactive).

Consider `COC(=O)N/N=C/c1c[n+]([O-])c2ccccc2[n+]1[O-]`, for which the inhibition is 93.8% (active).

Consider `CO/N=C(\C(=O)N[C@@H]1C(=O)N2C(C(=O)O)=C(COC(C)=O)CS[C@H]12)c1csc(N)n1` (stereo in doubt), for which the inhibition is 98.5% (active) and 97.8% (active) and -0.69% (inactive).

For `CC(C)(C)N(Cc1ccccc1)C(=O)c1ccncc1`, the inhibition is -2.63% (inactive).

For `COc1ccc(Br)cc1/C=N/Nc1ccc(Cl)c(C(=O)O)c1`, the inhibition was -3.01% (inactive).

Consider `CN(C)CCn1c2c(c(SCC(=O)NCc3ccccc3)nc1=O)CCC2`, for which the inhibition is -1.35% (inactive).

For the molecule `OCc1ccc(-c2ccccc2)c(-c2ccccc2)c1`, the inhibition is -4.27% (inactive).

Turning to `CCc1ccccc1NC(=O)CN(c1ccc(OC)cc1OC)S(=O)(=O)c1ccccc1[N+](=O)[O-]`, the inhibition was -0.37% (inactive).

On to `Cc1nnc(N/N=C/c2ccccn2)[nH]c1=O`, for which the inhibition is 12.1% (active).

For the molecule `Nc1nonc1-n1nnc(C(=O)N/N=C/c2cc(Br)ccc2O)c1CSC1=NCCS1`, the inhibition is 12.6% (active).

For `CC12C(=O)N(n3cnnc3)C(=O)C1C1C=CC2C1` (stereo unspecified), the inhibition is 1.48% (inactive).

`Oc1c(Cl)cc(Cl)c(Cl)c1Cc1c(O)c(Cl)cc(Cl)c1Cl`: the inhibition was 12.2% (active).

Regarding `CN(Cc1ccco1)S(=O)(=O)c1nnc(NC(=O)c2ccccc2)s1`, the inhibition was 0% (inactive).

On to `O=C(Nc1cccc2c1N(C(=O)c1ccco1)CCC2)c1ccco1`, for which the inhibition is 0.81% (inactive).

With `Cc1ccc(NC(=O)CN(C)C(=O)c2ccc(Br)o2)cc1`, the inhibition is 0.43% (inactive).

As to `O=C(NCc1cccs1)c1ccc2c(c1)ncn2C1CCCC1`, the inhibition is -2.5% (inactive).

Regarding `COC(=O)C1=C(C)NC2=C(C(=O)c3ccccc32)C1c1ccc(-c2ccc(C(=O)O)cc2)o1` (stereo unspecified), the inhibition is 1.44% (inactive).

As to `CC(C)(C)OC(=O)C1=C(CO)CS[C@@H]2[C@H](NC(=O)Cc3ccccc3)C(=O)N12`, the inhibition is 1.43% (inactive).

For the molecule `CCn1c(=O)cc(SCC(=O)NCc2ccc3c(c2)OCO3)c2ccccc21`, the inhibition was -0.5% (inactive).

Consider `Cc1ccc(C23CC4CC(CC(C(=O)NCC(=O)O)(C4)C2)C3)cc1`, for which the inhibition was 1% (inactive).

As to `O=C(CSc1ccccn1)N1CCN(S(=O)(=O)c2ccc(Cl)cc2)CC1`, the inhibition is -1.3% (inactive).

On to `Nc1nonc1-n1nnc(C(=O)N/N=C/c2ccccc2O)c1CN1CCCC1`, for which the inhibition is -0.26% (inactive).

`CCOc1ccc(OCCSc2nc3ccccc3n2CC(=O)O)cc1`: the inhibition was -0.94% (inactive).

As for `Cc1ccc(NC(=O)CCCNC(=O)c2ccc(Cl)cc2)cc1S(=O)(=O)N1CCOCC1`, the inhibition was -1.94% (inactive).

Take `CC1CN(C(=S)Nc2ccccc2F)CC(C)O1` (stereo unspecified): the inhibition is 0.45% (inactive).

`Oc1ccc(Br)cc1/C=N/Nc1ccccn1`: the inhibition is 9.57% (inactive).

Consider `CCCS(=O)(=O)Nc1ccc(-c2cn3c(n2)SCC3)cc1`, for which the inhibition is 2.36% (inactive).

`CCCCOc1ccc(CSC(=N)N)cc1[N+](=O)[O-]`: the inhibition is 10.1% (active).

In the case of `Cc1[nH]nc(SCC(=O)NCC(C)C)c1[N+](=O)[O-]`, the inhibition was -0.08% (inactive).

On to `CCOc1ccccc1NC(=S)N1CCN(c2cccc(C)c2C)CC1`, for which the inhibition was 0.08% (inactive).

As to `O=C(NCC#CCSc1nnc(-c2cccc3ccccc23)o1)c1cccs1`, the inhibition is 10.2% (active).

As for `O=C(/C=C/c1ccccc1Cl)Nc1ccc(S(=O)(=O)Nc2ncccn2)cc1`, the inhibition is 0.84% (inactive).

As for `COc1cccc(OC)c1C(=O)NC(=S)NCc1ccco1`, the inhibition was 1.37% (inactive).

Consider `O=C(/C=C/c1ccc([N+](=O)[O-])o1)NNC(=O)c1ccc(F)cc1`, for which the inhibition is 97.9% (active).

For `CNC(=O)CN1C(=O)NC(c2ccccc2)(c2ccccc2)C1=O`, the inhibition is 1.95% (inactive).

With `CCOC(=O)c1nnn2c1nc(N1CCN(c3ccccc3)CC1)c1ccccc12`, the inhibition is 1.28% (inactive).

Take `COc1cc(NC(=S)NCc2ccco2)c(OC)cc1Cl`: the inhibition is -0.7% (inactive).

For `Cc1ccc(CSCC2Nc3ccc(C(=O)N4CCN(c5ccc(F)cc5)CC4)cc3NC2=O)cc1` (stereo unspecified), the inhibition is -0.76% (inactive).

On to `CCC1OC(c2ccc([N+](=O)[O-])cc2)=Nc2ccccc21` (stereo unspecified), for which the inhibition was -1.44% (inactive).

In the case of `COCCCNC(=O)C1CCC(CNS(=O)(=O)c2ccc(OC)cc2)CC1` (stereo unspecified), the inhibition is -1.01% (inactive).

Regarding `CC1CC1C(=O)OCC(=O)c1c(N)n(C)c(=O)n(C)c1=O` (stereo unspecified), the inhibition was -1.26% (inactive).

Consider `CCOC(=O)c1ccc(NC(=O)CSc2nnc(COc3ccccc3OC)n2C)cc1`, for which the inhibition is 2.63% (inactive).

In the case of `Cc1c(C=O)c2ccccc2n1CC(=O)O`, the inhibition was 2.1% (inactive).

For `Cc1cn(C2C=CC(CO)O2)c(=O)[nH]c1=O` (stereo unspecified), the inhibition is 8.77% (inactive).

As to `Cc1cc(=O)oc2cc(OCC(=O)N3CCN(c4ccc(F)cc4)CC3)c(Cl)cc12`, the inhibition was 1.94% (inactive).

Turning to `Cc1cc2c(cc1C)[n+](C)cn2CC(O)COCC1CC=CCC1` (stereo unspecified), the inhibition is -1.13% (inactive).

Consider `O=C(CC(O)(C(F)(F)F)C(F)(F)F)Nc1ccc(Cl)c(Cl)c1`, for which the inhibition was 17.7% (active).

As for `CCNC(=S)N1CCN(c2ncccn2)CC1`, the inhibition is 0.78% (inactive).

On to `CSC(=S)N/N=C/c1c[nH]c2ccccc12`, for which the inhibition is 12.8% (active).

Take `CCCC(=O)OCC(=O)Nc1cc(Cl)ccc1[N+](=O)[O-]`: the inhibition was 0.59% (inactive).

For `CCn1c(/C=C/c2ccc([N+](=O)[O-])o2)nc2ccccc2c1=O`, the inhibition was 21.6% (active).

For `C/C(N)=C(/C#N)C(=O)COC(=O)C1CCN(C(=O)c2ccc(Cl)cc2)CC1`, the inhibition was -2.66% (inactive).

For the molecule `CC(C)(C)NC(=O)COC(=O)c1cc(Br)ccc1Cl`, the inhibition is -0.09% (inactive).

Consider `CC(NS(=O)(=O)c1ccc(Cl)cc1)C(=O)Nc1ccc2c(c1)OCCO2` (stereo unspecified), for which the inhibition was -2.14% (inactive).

With `CCCCOC(=O)CCCc1ccc([N+](=O)[O-])cc1[N+](=O)[O-]`, the inhibition was 0.76% (inactive).

Regarding `CCn1c(=O)c([N+](=O)[O-])c(NCc2ccc3c(c2)OCO3)c2ccccc21`, the inhibition is 0.41% (inactive).

Regarding `COc1cc(OC)c2c(c1)OC(=O)CC2c1cc(OC)c(OC)c(OC)c1` (stereo unspecified), the inhibition was 2.5% (inactive).

For the molecule `CC(=O)NC12CC3CC(C1)CC(C(=O)N1CCN(S(=O)(=O)c4cccs4)CC1)(C3)C2`, the inhibition is -1.77% (inactive).

As to `O=C(NCC1CCCO1)C(C(=O)c1ccccc1)n1cc(Cl)ccc1=O` (stereo unspecified), the inhibition was 96.6% (active).

Take `CC(C)[C@@H]1COC(c2cccc(C3=N[C@H](C(C)C)CO3)c2)=N1`: the inhibition was -0.25% (inactive).

Consider `O=C(CN1CCN(c2ccccn2)CC1)NC1CCCCC1`, for which the inhibition was 1.09% (inactive).

`O=C(NCCc1c[nH]c2ccccc12)c1cc2ccccc2oc1=O`: the inhibition was 0.17% (inactive).

For the molecule `O=C(CSc1ccc(-c2ccccc2)nn1)NCC1CCCO1` (stereo unspecified), the inhibition is 0.59% (inactive).

For `COCCNS(=O)(=O)c1cc(Br)ccc1OC`, the inhibition was -1.08% (inactive).

For `O=C1CCC(=O)N(O)CCCCCNC(=O)CCC(=O)N(O)CCCCCNC(=O)CCC(=O)N(O)CCCCCN1`, the inhibition is 29.4% (active).

Turning to `CCOc1ccccc1NC(=O)C12CC3CC(C1)CC(c1ccc(C)cc1)(C3)C2`, the inhibition was 26.6% (active).

As to `CCOC(=O)C1=C(C)N=C2c3ccccc3C(=O)C2C1c1ccc(Br)cc1` (stereo unspecified), the inhibition is 0.42% (inactive).

`COc1ccc(C(=O)c2c3ccc([N+](=O)[O-])cc3[n+]([O-])n2CCCN)cc1`: the inhibition is 9.95% (active).

As for `O=C(Nc1cccc(O)c1)c1ccc(C(=O)c2ccccc2)o1`, the inhibition was 0.43% (inactive).

For `O=C(CCC(=O)NNc1nc2ccccc2c2nc(-c3ccccc3)nn12)NCCCN1CCCC1=O`, the inhibition is -1.57% (inactive).

In the case of `CC(=O)Nc1ccc(NC(=O)COc2ccc(S(=O)(=O)NC(C)c3ccccc3)cc2)cc1` (stereo unspecified), the inhibition was 2.38% (inactive).

Consider `CC[C@H](C)[C@@H](C(=O)N1CCNCC1)n1cc([C@@H](N)Cc2ccc(O)cc2)nn1`, for which the inhibition was -1.2% (inactive).

For the molecule `O=C(Nc1ccc2nc3n(c(=O)c2c1)CCCC3)c1ccc(Cl)nc1`, the inhibition was -2.17% (inactive).

As for `C=CCN(Cc1nc(-c2cc(OC)c3c(c2)OCO3)oc1C)C1CCS(=O)(=O)C1` (stereo unspecified), the inhibition is -0.09% (inactive).

With `O=c1ccc2c(-c3ccccc3S(=O)(=O)O)c3ccc(O)c(O)c3oc-2c1O`, the inhibition is 20.2% (active).

`Cc1ccc(CN2CCC(N3CCC(C(=O)NCC4CCCO4)CC3)CC2)o1` (stereo unspecified): the inhibition is -1.01% (inactive).

As to `CN1CCN(C(=O)c2cnn(-c3ccccc3)c2NC(=O)c2ccc([N+](=O)[O-])cc2)CC1`, the inhibition was -0.94% (inactive).
